L3MBTL1 inh: L3MBTL1 (human) inhibition; AlphaScreen L3MBTL1–H3K9me1 peptide binding; Potency, µM (titrated, usually from 57.1 µM), inactives show at the highest dose activity, negative = inhibition, most hits filed as inhibitors; hit rate 0.66% among 230,000; AID 485360; note: % is set by controls: 0 for no effect and ±100 for the full control effect; nearly all actives have a fitted effect of over 60% in size
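Read-out is AlphaScreen signal from streptavidin donor and nickel chelate acceptor beads (10 ug/mL final each) bridging L3MBTL1 (50 nM) and biotinylated K9-monomethylated H3(1-15) peptide (75 nM), after 30 min compound exposure at room temperature.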
VDR inhibitor: vitamin D3 receptor (human) inhibition. P11473. VDR-SRC2-3 peptide fluorescence polarization, 2 h. Potency, µM, without a hit: max response, negative = inhibition, most hits filed as inhibitors. hit rate 0.93% among 400,000. AID 504847; note: % is set by controls: 0 for no effect and ±100 for the full control effect
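FP read-out; VDR + SRC2-3 coactivator peptide; 23 nl compound by pintool; 2 h RT incubation; reagents held at 4 deg C, protected from light.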
JMJD2A Tudor: blocks the human JMJD2A Tudor domain; O75164; AlphaScreen JMJD2A-Tudor / H3K4me3 peptide binding; Potency, µM (titrated, usually from 114 µM), without a hit: at the top dose activity change, negative = inhibition, hits mostly inhibitors; hit rate 4.4% among 390,000; note: % is set by controls: 0 for no effect and ±100 for the full control effect; nearly all actives have a fitted effect of over 50% in size
BAZ2B block: inhibitors of human BAZ2B bromodomain. hit rate 4.4% among 360,000. Q9UIF8. Potency, µM (titrated, usually from 114 µM), for the others: at the top dose activity change, negative = inhibition, usual class: inhibitors. AlphaScreen BAZ2B-H3K14Ac peptide displacement; note: % is set by controls: 0 for no effect and ±100 for the full control effect; nearly all actives have a fitted effect of over 60% in size
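In this displacement format the biotinylated H3(5-23) peptide acetylated at Lys14 serves as ligand at 50 nM, with BAZ2B at 50 nM in PBS pH 7.4 containing 0.01% Tween-20. Donor and acceptor beads are 10 ug/mL final.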
PLK1 PBD inh: inhibitors of human PLK1 polo-box domain binding. hit rate 2.8% among 360,000. Potency, µM, for inactives: max response, negative = inhibition, actives largely listed as inhibitors. Plk1 PBD binding of FITC phosphopeptide, fluorescence polarization. AID 720504; note: series mostly up to about 57 µM; % is set by controls: 0 for no effect and ±100 for the full control effect; nearly all actives have a fitted effect of over 65% in size
HP1b chromo inh: inhibitors of HP1-beta chromodomain binding to methylated histone tails | AlphaScreen HP1-beta / biotin-H3K9me3 peptide binding | Potency, µM (series often up to 114 µM), for inactives: at the top dose activity change, negative = inhibition, usual class: inhibitors | hit rate 0.56% among 390,000; note: nearly all actives have a fitted effect of over 70% in size
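AlphaScreen: HP1-beta (50 nM) preformed 30 min with biotin-H3(1-18)K9me3 peptide (50 nM) in PBS pH 7.4, 0.01% Tween-20. Compound added for 30 min at RT, then streptavidin donor/nickel chelate acceptor beads (10 ug/mL) for 30 min.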
* = called active by the depositor; ? = inconclusive; / = no result given; ! = a repeat was not active; [ ] = another dose, or the depositor's remark. A selection: hits, their analogues and other compounds. The true share with any hit is near 6.9%. Calls come from the whole dose curve; as a rule, active = well fitted curve in the direction sought with a large enough effect; inconclusive = small, poorly fitted or top-dose-only effect, or another doubt; inactive = no such curve, though single readings can be large; an effect the other way counts as inactive or inconclusive. Potency is the fitted concentration of half-maximal effect.

SMILES	L3MBTL1 inh	VDR inhibitor	JMJD2A Tudor	BAZ2B block	PLK1 PBD inh	HP1b chromo inh
C=CCOc1ccc(C=CC(=O)c2c(O)c(OC)c(OC)c(OC)c2OC)cc1	/	45µM*	14µM*	/	-8%	50µM*
NC(=O)c1cc([N+](=O)[O-])ccc1Nc1ccccc1	1%	7%	-24%	4%	-8%	18%
CC1CCc2c(sc(NC(=O)Cn3nnc(-c4ccc(C(F)(F)F)cc4)n3)c2C#N)C1 (stereo not drawn)	/	-8%	?	-38%	/	4%
CCOc1cccc(C(=O)Nc2ccc3ccccc3c2)c1	18%	7%	4%	4%	-4%	42%
O=C(NCc1ccco1)c1cnn2c1NC(c1ccc(Br)cc1)CC2C(F)(F)F (stereo not drawn)	0%	?	?	?	3µM*	?
Nc1ccc(S(=O)(=O)N2CCCN(S(=O)(=O)c3ccc4c(c3)OCCO4)CC2)cc1	/	/	89µM*	/	/	/
O=C(NN1C(=O)/C(=C\c2cccnc2)SC1=S)C(c1ccccc1)c1ccccc1	-11%	1%	?	-29%	-27%	?
CC(=O)Nc1ccc(S(=O)(=O)NC2=C(N3CCN(Cc4ccccc4)CC3)C(=O)c3ccccc3C2=O)cc1	/	5%	35µM*	20µM*	-6%	32µM*
CC1CCN(C2=C(NS(=O)(=O)c3ccc(Cl)cc3)C(=O)c3ccccc3C2=O)CC1	16µM*	-9%	45µM*	4.5µM*	-10%	?
O=C(NCc1cccnc1)c1ccc(Cl)c(S(=O)(=O)N2CCOCC2)c1	/	-21%	-9%	-18%	3%	38%
O=c1c2cc(N3CCOCC3)ccc2[nH]c(=S)n1Cc1ccco1	?	79µM*	50µM*	?	?	-51%
Cc1ccccc1NC(=O)CSc1nnc(COc2ccc(Cl)cc2)o1	/	3%	-27%	-2%	/	8%
CCN(CC)c1ccc(NC(=O)CN2CCN(c3nc(C)cc(C)n3)CC2)cc1	?	-22%	-18%[11.4 µM]	35µM*	-11%	?
O=C(NCO)c1cccnc1	/	-15%	-13%	/	6%	23%
C[C@H](CO)N1C[C@H](C)[C@@H](CN(C)C(=O)NC2CCCC2)Oc2cc(Br)ccc2S1(=O)=O	/	/	/	/	-6%	/
COc1ccc(CCNC(=O)CSC2=Nc3ccccc3C3=NC(CCC(=O)NCc4ccccc4)C(=O)N23)cc1OC (stereo not drawn)	/	19%	-2%	2%	/	30%
CCOC(=O)c1cc(S(=O)(=O)NCc2ccc(C)cc2)[nH]n1	/	8%	-15%	50µM*	/	22%[57 µM]
Cc1ccc(C(C)C)c(OCCSc2nc3ccccc3n2CC(O)CO)c1 (stereo not drawn)	/	1%	-21%	-20%	/	20%
O=C(NC(=S)N1CCN(Cc2ccc3c(c2)OCO3)CC1)c1cccc(Br)c1	?	-30%	?	25µM*	2%	-10%
COc1ccc(-c2nc(CN3CCC(C(=O)NCc4ccc(C)cc4)CC3)c(C)o2)cc1OC	/	3%	-21%	?	/	17%
COc1ccc(-n2c(CN3CCN(c4ccccc4)CC3)nc3ccc([N+](=O)[O-])cc3c2=O)c(OC)c1	/	7%	?	-38%	-10%	?
CC1=NNC(=O)C1C(c1cccc(O)c1)C(C#N)C#N (stereo not drawn)	13%	4%	3%	-5%	-7%	29%
C[C@H](NC(=O)c1nc[nH]c1C(=O)N[C@@H](Cc1ccccc1)C(=O)OC(C)(C)C)C(=O)OC(C)(C)C	/	-9%	-27%	5%	0%	21%
CN(C)S(=O)(=O)c1ccc2nnn(O)c2c1	/	79µM*	?	/	11µM*	12%
CC(NCC(=O)NC(=O)NCCC1=CCCCC1)c1ccc(S(N)(=O)=O)cc1 (stereo not drawn)	/	4%	22µM*	/	-15%	?
c1ccc2c(c1)ncn2CCOCCOCCn1cnc2ccccc21	-19%[11.4 µM]	-7%	-18%	71µM*	1%	25%
Clc1ccc(CO/N=C2\CCCc3nonc32)cc1	6%	?	71µM*	144%	21µM*	81%

Assay outcomes (PubChem)
